# From PubChem BioAssay
# Values without a mark were called inactive. Activity calls are given as the source filed them. Rule as the data show it, unless noted: active = inhibition above about 25%; inactive = the rest.
# Columns and labels:
# [1] = biological target: Nuclear receptor coactivator 1 (Homo sapiens) (UniProt Q15788); test: SRC1 coactivator transcriptional activity inhibitors, confirmation, cell-based, luminescence, quadruplicate (AID 588820;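 active = mean inhibition above 46.68%, the untreated control wells mean plus 3 SD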;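 also: 0% = DMSO wells and 100% = gossypol 36 µM treated wells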); conditions: HEK293 GAL4-SRC1 luciferase reporter, at 3.6 µM, active compounds read high
# [2] = VP16 transactivation inhibitors, counter-screen for SRC1 inhibitor project, cell-based, luminescence, high throughput (AID 588824); conditions: cell-based VP16 transactivation luciferase luminescence; at 3.6 µM; active compounds read high
# Chain of Nuclear receptor coactivator 1 (Homo sapiens) (Q15788 whole entry, looked up, the tested form may be a part): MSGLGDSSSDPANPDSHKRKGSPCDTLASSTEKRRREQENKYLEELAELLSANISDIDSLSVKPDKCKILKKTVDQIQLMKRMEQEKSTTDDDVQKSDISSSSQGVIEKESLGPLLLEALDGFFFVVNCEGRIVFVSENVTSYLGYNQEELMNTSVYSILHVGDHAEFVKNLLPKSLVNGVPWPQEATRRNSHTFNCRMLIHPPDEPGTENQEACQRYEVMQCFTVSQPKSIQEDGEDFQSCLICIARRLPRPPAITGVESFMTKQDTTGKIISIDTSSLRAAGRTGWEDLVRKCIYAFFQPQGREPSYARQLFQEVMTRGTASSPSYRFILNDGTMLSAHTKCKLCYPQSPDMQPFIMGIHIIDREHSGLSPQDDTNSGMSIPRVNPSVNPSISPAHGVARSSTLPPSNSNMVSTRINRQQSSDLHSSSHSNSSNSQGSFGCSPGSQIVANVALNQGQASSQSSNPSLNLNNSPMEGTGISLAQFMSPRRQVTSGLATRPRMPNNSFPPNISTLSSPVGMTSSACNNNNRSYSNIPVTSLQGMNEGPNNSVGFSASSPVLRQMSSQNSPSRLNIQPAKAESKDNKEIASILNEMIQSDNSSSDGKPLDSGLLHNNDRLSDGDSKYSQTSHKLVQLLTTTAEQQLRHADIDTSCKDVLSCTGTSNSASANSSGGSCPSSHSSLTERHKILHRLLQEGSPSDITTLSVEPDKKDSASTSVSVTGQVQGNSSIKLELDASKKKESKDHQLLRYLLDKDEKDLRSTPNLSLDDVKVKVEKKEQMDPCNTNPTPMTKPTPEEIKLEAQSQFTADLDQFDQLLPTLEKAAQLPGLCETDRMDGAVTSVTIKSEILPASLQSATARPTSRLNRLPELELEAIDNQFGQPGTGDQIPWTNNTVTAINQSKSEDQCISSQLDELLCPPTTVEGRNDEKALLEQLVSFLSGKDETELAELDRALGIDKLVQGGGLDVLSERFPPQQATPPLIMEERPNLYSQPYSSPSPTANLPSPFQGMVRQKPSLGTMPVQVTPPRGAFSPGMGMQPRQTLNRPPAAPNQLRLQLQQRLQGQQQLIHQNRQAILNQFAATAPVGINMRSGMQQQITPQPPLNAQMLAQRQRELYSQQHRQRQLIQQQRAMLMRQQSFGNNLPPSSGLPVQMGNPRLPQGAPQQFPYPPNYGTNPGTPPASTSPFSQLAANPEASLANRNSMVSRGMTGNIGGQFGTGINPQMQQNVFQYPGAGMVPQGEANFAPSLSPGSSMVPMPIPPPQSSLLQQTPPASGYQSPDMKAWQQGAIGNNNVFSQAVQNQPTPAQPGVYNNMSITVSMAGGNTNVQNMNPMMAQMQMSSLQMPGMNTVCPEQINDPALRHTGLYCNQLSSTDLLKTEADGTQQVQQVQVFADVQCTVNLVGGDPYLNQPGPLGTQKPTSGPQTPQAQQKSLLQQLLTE
SMILES,inhibition [1],inhibition [2]
CC(=O)NC(c1cccs1)c1cc(F)c2cccnc2c1O (configuration not stated),14.3%,15.3%
Cc1cccc(N2CCN(C(=O)CSc3nc4ccccc4nc3N3CC(C)OC(C)C3)CC2)c1C (configuration not stated),-26.1%,12.3%
Cc1cc(NC(=O)CN2CCN(S(=O)(=O)c3ccc4ccccc4c3)CC2)no1,-3.08%,-1.04%
CCOc1cccc(/C=N/NC(=O)c2cccnc2)c1O,17.4%,9.63%
NC(=O)c1ccc(N2CCN(S(=O)(=O)c3ccccc3)CC2)c([N+](=O)[O-])c1,-20.8%,31.9% (active)
CC(C)C[C@H](NC(=O)c1nc[nH]c1C(=O)N1CCN(C(=O)OC(C)(C)C)CC1)C(=O)OC(C)(C)C,21.8%,78.9% (active)
CCN(CC(=O)Nc1ccccc1C(F)(F)F)C(=O)c1ccc2[nH]c3c(c2c1)CC(C)CC3 (configuration not stated),-11.7%,-8.04%
CCN(C(=O)C(C)OC(=O)CCCNC(=O)c1ccc(Cl)cc1)c1ccccc1 (configuration not stated),-2.16%,-2.69%
COc1ccc(OCCN2CCN(C(=O)c3ccc(OC(F)F)c(OC)c3)CC2)cc1,2.42%,2.73%
Cc1ccccc1COc1cccc(/C=N/NC(=O)c2nnn(-c3nonc3N)c2C)c1,7.5%,18.5%
O=C(Nc1cccc(F)c1)/C(=C\c1ccco1)NC(=O)c1ccco1,-13.4%,-7.03%
O=C(c1ccccc1)c1sc(Nc2ccc3c(c2)OCO3)nc1-c1ccccc1,13.9%,18.1%
O=C(c1ccccc1)C1CCN(C(=O)c2cccs2)CC1,-10%,-0.27%
COc1ccc(NS(=O)(=O)c2cc(NC(=O)CC(C)(C)C)ccc2N2CCCC2)cc1,-10.7%,-1.18%
CCOC(=O)C1CCN(S(=O)(=O)c2ccc3c(c2)CC(C)N3C(=O)C2CC2)CC1 (configuration not stated),-22.1%,3.71%
CCCc1cc(=O)oc2c(C)c(O[C@@H]3O[C@H](CO)[C@@H](O)[C@H](O)[C@H]3O)ccc12,-6.26%,-0.67%

SMILES,inhibition [1],inhibition [2]
O=C(c1nnsc1S(=O)c1ccc(Cl)cc1)N1CCOCC1 (configuration not stated),-24.9%,-6.26%
CC1Cc2ccccc2N1S(=O)(=O)c1cccc(C(=O)N2CCN(c3ncccn3)CC2)c1 (configuration not stated),16.5%,77.4% (active)
COc1ccc(S(=O)(=O)N(C)c2ccc(C(=O)NCc3ccco3)cc2)cc1OC,-12.2%,-0.34%
CCN1/C(=C2\C(=O)N(C)C(=S)N2c2ccccc2)C=Cc2ccccc21,-4.3%,2.2%
Cc1cnc(C(=O)Nc2cccc3cccnc23)cn1,-34.4%,-21.9%
COc1cccc2c1OC1(C)CC2NC(=O)N1c1cccc(C(=O)Nc2ccc3c(c2)OCCO3)c1 (configuration not stated),-28.6%,-19.2%
COc1cc2c(cc1OC)CN(CC(=O)Nc1cccc([N+](=O)[O-])c1)CC2,4.85%,6.41%
Cn1cc(S(=O)(=O)Nc2ccc(OC(F)(F)F)cc2)c(=O)n(C)c1=O,6.39%,-5.51%
Cc1cc(C)n(-c2ccc(C(=O)Nc3ccc(C)c(S(=O)(=O)N4CCOCC4)c3)cc2)n1,0.36%,-1.58%
CC(C)(C)c1ccc(CC(=O)N2CCC2(C)C(=O)Nc2ccc(F)cc2F)cc1 (configuration not stated),1.73%,14.4%
O=C(Nc1ccncc1)c1ccc(Cl)c(S(=O)(=O)N2CCc3ccccc32)c1,-6.49%,36.8% (active)
Cc1cccc(C(C)C)c1-n1nnnc1-c1ccccc1,-4.66%,13.5%
c1ccc(-c2csc3ncnc(NCCN4CCOCC4)c23)cc1,27.7%,22.6%
COc1ccc(-c2[nH]ncc2CN(C)Cc2nonc2C)c(OC)c1,-25%,-13.1%
O=C(COC(=O)CCC(=O)c1ccccc1)Nc1nnc(-c2ccccc2)o1,-19.6%,-8.55%
